Consider one compound from PubChem BioAssay (EPA / NIEHS).

Read-out in assay [1]: Interleukin-1 alpha (IL1a), IL1A (gene 3552)
The experiment in a line: BSK_BF4T_IL1a: BioMAP Diversity Plus: BF4T Assay for Interleukin-1 alpha (IL1a) Biomarker Activity (AID 2284264). The note with it: primary human bronchial epithelial cells with fibroblasts. Put shortly:
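Human bronchial epithelial cells co-cultured with dermal fibroblasts, dosed and read at 24 h. Secreted/surface IL-1α quantified by ELISA; gain-of-signal fitted relative to DMSO baseline. Parallel SRB total-protein staining tracked cytotoxicity.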

Read-out in assay [2]: Decorin, DCN (gene 1634)
Briefly: BSK_MyoF_Decorin: BioMAP Diversity Plus: MyoF Assay for Decorin Biomarker Activity (AID 2284265). The note with it: primary human lung fibroblasts. In outline: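 ELISA readout of decorin, 24 h post-dosing; primary human lung fibroblast (MyoF) culture; gain-of-signal fit vs DMSO baseline.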

Read-out in assay [3]: KRT18 (gene 3875)
Briefly: BSK_BF4T_Keratin818: BioMAP Diversity Plus: BF4T Assay for Keratin 818 Biomarker Activity (AID 2284266). The note with it: primary human bronchial epithelial cells with fibroblasts. In outline: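 Co-culture of human bronchial epithelial cells and dermal fibroblasts, chemical exposure 24 h. Keratin 8/18 measured by ELISA; positive-direction fit vs DMSO. SRB total protein run in parallel cultures for cytotoxicity.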

A short description of assay [4]: BSK_MyoF_SRB: Viability Assessment in the BioMAP Diversity Plus: MyoF Assay (AID 2284267).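 Also: total protein by SRB absorbance in parallel cultures as cytotoxicity measure; cells assessed 24 h after compound addition.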 The note with it: primary human lung fibroblasts. Put shortly:
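Cytotoxicity in primary human lung fibroblasts is gauged by SRB total-protein staining 24 h after dosing, with DMSO as the negative control.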

Read-out in assay [5]: Matrix Metallopeptidase 1 (MMP1), MMP1 (gene 4312)
The experiment in a line: BSK_MyoF_MMP1: BioMAP Diversity Plus: MyoF Assay for Matrix Metallopeptidase 1 (MMP1) Biomarker Activity (AID 2284268). The note with it: primary human lung fibroblasts. Put shortly:
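Cells: human lung fibroblasts. Exposure: 24 h chemical dosing. Detection: ELISA for MMP1. Analysis: upward fitting against DMSO negative control.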

Read-out in assay [6]: TIMP metallopeptidase inhibitor 1 (TIMP1), TIMP1 (gene 7076)
Briefly: BSK_MyoF_TIMP1: BioMAP Diversity Plus: MyoF Assay for TIMP metallopeptidase inhibitor 1 (TIMP1) Biomarker Activity (AID 2284269). The note with it: primary human lung fibroblasts. Put shortly: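 ELISA read-out of TIMP-1 from primary human lung fibroblast cultures 24 h after compound dosing; gain of signal relative to DMSO vehicle baseline defines activity.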

Read-out in assay [7]: Matrix Metallopeptidase 1 (MMP1), MMP1 (gene 4312)
Briefly: BSK_BF4T_MMP1: BioMAP Diversity Plus: BF4T Assay for Matrix Metallopeptidase 1 (MMP1) Biomarker Activity (AID 2284270). The note with it: primary human bronchial epithelial cells with fibroblasts. The protocol:
(§1) BSK_BF4T is a cell-based, multiplexed-readout assay that uses bronchial epithelial cells and dermal fibroblasts, a human vascular primary cell, with measurements taken at 24 hours after chemical dosing in a microplate: 96-well plate.BSK_BF4T_MMP1 is an assay component measured in the BSK_BF4T assay. It measures MMP-1 antibody related to regulation of gene expression using ELISA technology.Data from the assay component BSK_BF4T_MMP1 was analyzed at the endpoint, BSK_BF4T_MMP1, in the positive analysis fitting direction relative to DMSO as the negative control and baseline of activity. Using a type of binding reporter, gain or loss-of-signal activity can be used to understand protein changes. […]
(§2) The levels of cell surface (or secreted, indicated by the prefix "s") biomarker endpoints were measured by ELISA. Overt cytotoxicity to cells in confluent adherent cultures (all systems other than the BT system) was assessed by measuring total protein levels using sulforhodamine B (SRB) staining in parallel cultures at the time of biomarker measurements, indicated as SRB endpoints. For proliferation assays for adherent cell types, individual cell types are cultured at sub-confluence and relative cell numbers quantified by SRB staining at time points optimized for each system (48 h: 3C and CASM3C systems; 72 h: BT and HDF3CGF systems; 96 h: SAg system). […] Plates were read after 6 h.

Read-out in assay [8]: Matrix Metallopeptidase 3 (MMP3), MMP3 (gene 4314)
The experiment in a line: BSK_BF4T_MMP3: BioMAP Diversity Plus: BF4T Assay for Matrix Metallopeptidase 3 (MMP3) Biomarker Activity (AID 2284271). The note with it: primary human bronchial epithelial cells with fibroblasts. In outline:
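Co-culture of human bronchial epithelial cells and dermal fibroblasts dosed 24 h; MMP-3 measured by ELISA, positive-direction fit versus DMSO. Cytotoxicity tracked by SRB total-protein staining (560 nm) in parallel cultures.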

Read-out in assay [9]: Tissue plasminogen activator (tPA), PLAT (gene 5327)
Briefly: BSK_BF4T_tPA: BioMAP Diversity Plus: BF4T Assay for Tissue plasminogen activator (tPA) Biomarker Activity (AID 2284272). The note with it: primary human bronchial epithelial cells with fibroblasts. How it is done:
as §1, with “plate.BSK_BF4T_tPA” for “plate.BSK_BF4T_MMP1”, “tPA” for “MMP-1”, “BSK_BF4T_tPA” for “BSK_BF4T_MMP1”, “BSK_BF4T_tPA,” for “BSK_BF4T_MMP1,”
as §2

Read-out in assay [10]: Plasminogen Activator Inhibitor-1 (PAI1), SERPINE1 (gene 5054)
The experiment in a line: BSK_BF4T_PAI1: BioMAP Diversity Plus: BF4T Assay for Plasminogen Activator Inhibitor-1 (PAI1) Biomarker Activity (AID 2284273). The note with it: primary human bronchial epithelial cells with fibroblasts. How it is done:
as §1, with “plate.BSK_BF4T_PAI1” for “plate.BSK_BF4T_MMP1”, “PAI-1” for “MMP-1”, “BSK_BF4T_PAI1” for “BSK_BF4T_MMP1”, “BSK_BF4T_PAI1,” for “BSK_BF4T_MMP1,”
as §2

What is called AC50 is the concentration giving half of the maximal activity seen.

“And” between values parts separate entries of the source, which are not always exact repeats. Equal values may be shown once. Some compounds were tested as several samples or in several runs, with calls that do not always agree. The source made the active and inactive calls. The calls were made as follows: active = hit-call score of the fitted dose curve at least 0.9, where 1 is the maximum; inactive = score below 0.9.

In the case of `CCNS(=O)(=O)C(F)(F)C(F)(F)C(F)(F)C(F)(F)C(F)(F)C(F)(F)C(F)(F)C(F)(F)F`, the AC50 in assay [1] was 36.5 µM (active) and 44.4 µM (active); in [2] it was 40.9 µM (active) and 45.6 µM (active); in [3], 15.3 µM (active) and 22.5 µM (active); in assay [4], 48.8 µM (active) and 50.9 µM (active); in assay [6] it was 38.9 µM (active) and 31.6 µM (active); in [7], 30 µM (active). For the same compound, the AC50 in assay [9] was 7.68 µM (active) and 8.65 µM (active); in assay [10], 41.2 µM (active). Besides, the result in [5], in assay [8] and in assay [10] was inactive.
